# Experimental data published in PubChem BioAssay (NCATS).
# Unmarked numbers belong to inactive results. The rule behind the calls is not given here.
# Tested on: HIV-1 nucleocapsid protein NCp7 (binding to TG oligonucleotide)
# Assay: HIV Nucleocapsid (AID 346);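 note: potency is for inhibitors that block NC binding and lower polarization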
# Details: HIV-1 NC / fluorescein-TGTGTGTG probe, fluorescence polarization
# Procedure, shortened: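 Inhibition of nucleocapsid binding to single-stranded 5'-TGTGTGTG probe (10 nM) was measured by fluorescence polarization after 1 hr at room temperature with 100 nM protein under high-salt, zinc-containing, reducing conditions.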
# Potency is the fitted concentration of half-maximal effect.
row,Compound,Potency [µM]
1,Cc1cnc(CNc2ccnc(-c3c(C)noc3C)n2)cn1,> 20
2,O=C(c1ccncc1)N1CCC2(CCCN(Cc3ccncc3)C2)CC1,> 20
3,Cc1cccc(CNc2nc(-c3ccc(C(=O)N(C)C)cc3)nc3ccccc23)c1,> 20
4,c1cncc(-c2nc(-n3ccnc3)c3ccccc3n2)c1,> 20
5,c1cncc(CNc2ccnc(-c3ccc4c(c3)OCO4)n2)c1,> 20
6,Cc1ccccc1-c1nc(NC2CC2)c2ccccc2n1,> 20
7,COc1cccc(Nc2ncc3nc(-c4ccc(F)cc4)c(=O)n(CCC#N)c3n2)c1,> 4
8,COc1ccc(-n2c(=O)cnc3cnc(N4CCN(C)CC4)nc32)cc1,> 20
9,O=C(c1ccco1)N1CCC[C@@]2(CCN(C(c3ccccc3)c3ccccc3)C2)C1,> 20
10,O=C(c1ccco1)N1CCC2(CC1)CN(c1ccccn1)C2,> 20
11,CCNc1ncc2nc(-c3ccc(OC)cc3)c(=O)n(-c3ccc(OC)cc3)c2n1,> 4
12,Cn1cc(-c2nc3cnc(N4CCOCC4)nc3n(C3CC3)c2=O)c2ccccc21,> 20
13,CN(C)Cc1ccccc1-c1ccc2ncnc(NCc3ccccc3)c2c1,> 20
14,COc1ccc2[nH]cc(CCNc3ncnc4ccc(-c5cccc(C#N)c5)cc34)c2c1,> 20
15,CC(=O)NCCNc1ccnc(-c2ccccc2C(F)(F)F)n1,> 20
16,Cc1noc(C)c1-c1cc(Nc2ccccc2)ncn1,> 20
17,COc1cccc(Cn2c(=O)c(-c3ccc(Cl)cc3)nc3cncnc32)c1,> 20
18,Cc1noc(C)c1C(=O)N1CCC2(CCN(C(=O)NC(C)C)CC2)CC1,> 20
19,Cc1cnc(CNc2ncncc2-c2ccc(C(=O)N(C)C)cc2)cn1,> 20
20,COc1ncc2ncc(=O)n(Cc3cccs3)c2n1,> 20

row,Compound,Potency [µM]
1,CS(=O)(=O)N1CCC2(CC1)CN(c1cccc(-c3ccccc3)c1)C2,> 20
2,CC(C)NC(=O)N1CC[C@@]2(CCCN(C(=O)c3cccn3C)C2)C1,> 20
3,O=c1c(-c2ccccc2)nc2cncnc2n1Cc1ccc(F)cc1,> 20
4,CS(=O)(=O)N1CCC[C@@]2(CCN(Cc3ccccc3)C2)C1,> 20
5,c1cncc(CNc2ncnc3ccc(-c4ccoc4)cc23)c1,> 20
6,O=C(c1csnn1)N1CCC2(CC1)CN(c1ccncc1)C2,> 20
7,CS(=O)(=O)Nc1cccc(-c2cc(NCc3cccs3)ncn2)c1,> 20
8,N#CCCn1c(=O)c(-c2ccc(Cl)cc2)nc2cnc(OCc3ccccc3)nc21,> 20
9,O=C(c1ccco1)N1CCC[C@@]2(CCN(Cc3ccccc3)C2)C1,> 20
10,Cc1cccc(CNc2cc(-c3cccc(C#N)c3)ncn2)c1,> 20
11,Cc1ccccc1-c1nc(NC2CCNCC2)c2ccccc2n1,> 20
12,Cc1cnc(CNc2cc(-c3ccoc3)ncn2)cn1,> 20
13,COc1ccccc1CNc1ccnc(-c2ccccc2C(F)(F)F)n1,> 20
14,N#Cc1ccc(CN2CCC3(CCNCC3)CC2)cc1,> 20
15,COC(=O)N1CCC2(CC1)CN(C(=O)Nc1ccccc1)C2,> 20
16,O=c1cnc2cnc(N3CCOCC3)nc2n1CCc1ccccc1,> 20
17,COCCNc1ncnc2ccc(-c3cccc(OC)c3)cc12,> 20
18,O=C(c1cc(C(F)(F)F)cc(C(F)(F)F)c1)N1CCC2(CCCN(c3ccccc3)C2)CC1,> 20
19,COc1ccc(-c2nc3cnc(N(C)C)nc3n(CCC#N)c2=O)cc1,> 20
20,Cn1cc(-c2nc3cncnc3n(Cc3ccc(F)cc3)c2=O)c2ccccc21,> 20
